# For some of these results: Measured potencies and affinities stand elsewhere.
# Legend:
# Set-up in all cases: scale not given: direction of the effect not stated beside the values
# [1] = target: Protein translocase subunit SecA (Escherichia coli (strain K12)) (UniProt P10408); assay: Assay to Identify E. coli SecA ATPase Inhibitors; format: functional; details: 30 µM
# [2] = target: T1, Ubiquitin-activating enzyme e1, putative (Leishmania donovani (strain BPK282A1)) (UniProt E9BSI1); assay: Leishmania donovani Ubiquitin Activating Enzyme (LdE1); format: functional; details: 30 µM
# T1 sequence (whole entry): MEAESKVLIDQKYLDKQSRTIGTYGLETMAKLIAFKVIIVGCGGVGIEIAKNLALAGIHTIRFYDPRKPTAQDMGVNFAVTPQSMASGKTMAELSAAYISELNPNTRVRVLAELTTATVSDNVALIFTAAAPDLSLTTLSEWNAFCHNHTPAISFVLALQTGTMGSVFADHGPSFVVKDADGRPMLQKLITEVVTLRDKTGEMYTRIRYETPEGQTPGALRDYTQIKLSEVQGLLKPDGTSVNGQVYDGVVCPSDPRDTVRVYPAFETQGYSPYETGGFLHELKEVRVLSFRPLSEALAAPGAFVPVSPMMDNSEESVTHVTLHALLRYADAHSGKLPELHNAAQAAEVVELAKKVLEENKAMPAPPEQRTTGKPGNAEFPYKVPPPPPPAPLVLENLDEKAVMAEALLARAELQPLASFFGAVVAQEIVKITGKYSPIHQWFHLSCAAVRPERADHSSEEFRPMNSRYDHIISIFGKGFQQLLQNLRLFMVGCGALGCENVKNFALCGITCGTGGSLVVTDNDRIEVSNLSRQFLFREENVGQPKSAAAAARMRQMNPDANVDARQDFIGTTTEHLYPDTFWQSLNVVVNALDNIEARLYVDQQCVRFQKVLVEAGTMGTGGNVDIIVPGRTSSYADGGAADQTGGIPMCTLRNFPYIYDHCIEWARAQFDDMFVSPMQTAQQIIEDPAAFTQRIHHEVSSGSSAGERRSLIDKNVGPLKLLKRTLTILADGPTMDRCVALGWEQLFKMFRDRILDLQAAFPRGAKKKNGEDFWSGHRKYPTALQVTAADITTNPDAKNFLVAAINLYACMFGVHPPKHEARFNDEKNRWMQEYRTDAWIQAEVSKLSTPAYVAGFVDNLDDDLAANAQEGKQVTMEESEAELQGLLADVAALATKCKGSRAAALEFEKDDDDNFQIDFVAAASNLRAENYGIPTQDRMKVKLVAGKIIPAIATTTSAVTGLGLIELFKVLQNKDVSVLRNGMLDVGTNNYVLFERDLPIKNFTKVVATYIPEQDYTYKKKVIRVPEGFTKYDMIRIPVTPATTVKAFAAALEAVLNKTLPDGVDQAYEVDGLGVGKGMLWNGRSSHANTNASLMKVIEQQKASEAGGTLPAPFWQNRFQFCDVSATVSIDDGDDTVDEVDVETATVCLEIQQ
# [3] = target: AMP-activated protein kinase, AMPK (Homo sapiens) (UniProt P54646+O43741+P54619+Q9UGJ0+Q9Y478+Q13131+Q9UGI9); assay: AMP-dependent Kinase enzyme assay. An in vitro enzyme assay that detects ADP turnover that is directly proportional to AMPK activity. This uses naive AMPK that is activated during the assay with MK-8722; format: functional; details: 30 µM
# [4] = target: Sialic acid-binding Ig-like lectin 9 (Homo sapiens) (UniProt Q9Y336); assay: Hs-Siglec9 ALPHAscreen SOP 20170721; details: 10 µM
# Sequence of Sialic acid-binding Ig-like lectin 9 (Homo sapiens) (Q9Y336 whole entry): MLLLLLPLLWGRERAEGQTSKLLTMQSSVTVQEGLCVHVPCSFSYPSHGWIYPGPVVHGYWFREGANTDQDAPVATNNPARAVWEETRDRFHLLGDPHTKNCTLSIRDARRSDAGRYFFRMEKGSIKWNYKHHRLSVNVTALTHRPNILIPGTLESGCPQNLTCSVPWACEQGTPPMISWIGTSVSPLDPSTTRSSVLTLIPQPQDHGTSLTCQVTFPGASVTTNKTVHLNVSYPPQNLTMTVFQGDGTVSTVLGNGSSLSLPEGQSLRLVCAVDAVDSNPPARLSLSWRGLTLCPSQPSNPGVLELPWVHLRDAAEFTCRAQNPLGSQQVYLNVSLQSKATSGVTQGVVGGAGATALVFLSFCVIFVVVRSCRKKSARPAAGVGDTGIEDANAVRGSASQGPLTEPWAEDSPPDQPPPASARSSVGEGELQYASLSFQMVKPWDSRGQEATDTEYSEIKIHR
# Trypanosoma cruzi = assay: Trypanosoma cruzi phosphomannomutase and mannose-1-phosphate guanylyltransferase assay; format: functional; details: 10 µM
# [5] = target: T2, Arginase-2, mitochondrial (Homo sapiens) (UniProt P78540); assay: in vitro enzyme assay to detect the production of urea directly proportional to the activity of Arginase II; format: functional; details: 33.3 µM; also: in the data most compounds retested in dose-response had high values
# T2 sequence (whole entry): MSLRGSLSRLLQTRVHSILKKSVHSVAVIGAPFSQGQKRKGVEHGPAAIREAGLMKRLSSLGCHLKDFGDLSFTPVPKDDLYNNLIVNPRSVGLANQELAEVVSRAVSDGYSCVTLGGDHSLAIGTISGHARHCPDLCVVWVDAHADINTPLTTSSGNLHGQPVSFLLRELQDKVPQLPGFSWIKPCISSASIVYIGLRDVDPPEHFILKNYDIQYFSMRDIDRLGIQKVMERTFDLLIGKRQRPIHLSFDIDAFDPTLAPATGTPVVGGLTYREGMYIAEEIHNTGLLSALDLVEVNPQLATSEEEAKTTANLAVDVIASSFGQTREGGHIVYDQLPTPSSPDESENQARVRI
# [6] = target: T3, Proteasome subunit beta (Trypanosoma cruzi) (UniProt O96673); assay: Trypanosoma cruzi proteasome chymotrypsin-like activity (TcProtChymo) assay.; also: in the data most compounds retested in dose-response had high values; format: functional; details: 9.37 µM
# T3 sequence (whole entry): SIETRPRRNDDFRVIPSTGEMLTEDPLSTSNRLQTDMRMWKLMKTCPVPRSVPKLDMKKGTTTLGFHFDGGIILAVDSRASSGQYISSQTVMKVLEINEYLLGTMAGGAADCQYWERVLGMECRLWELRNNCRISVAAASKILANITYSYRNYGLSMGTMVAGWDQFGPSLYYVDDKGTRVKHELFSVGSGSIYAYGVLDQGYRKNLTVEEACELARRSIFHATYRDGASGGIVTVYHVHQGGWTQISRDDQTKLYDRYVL
# Homo sapiens = organism: Homo sapiens; assay: To identify inhibition of the IFN signalling (Jak-Stat) pathway via expression of an eGFP reporter gene under the control of an IFN-stimulated response element (ISRE) containing MxA promoter.; format: functional; details: 30 µM
# [7] = target: T4, Tyrosyl-tRNA synthetase, putative (Trypanosoma cruzi (strain CL Brener)) (UniProt Q4DSP6); assay: Trypanosoma cruzi tyrosyl tRNA synthetase (TcYRS) _High Tyrosine SOP; format: functional; details: 30 µM; also: in the data most compounds retested in dose-response had high values
# T4 sequence (whole entry): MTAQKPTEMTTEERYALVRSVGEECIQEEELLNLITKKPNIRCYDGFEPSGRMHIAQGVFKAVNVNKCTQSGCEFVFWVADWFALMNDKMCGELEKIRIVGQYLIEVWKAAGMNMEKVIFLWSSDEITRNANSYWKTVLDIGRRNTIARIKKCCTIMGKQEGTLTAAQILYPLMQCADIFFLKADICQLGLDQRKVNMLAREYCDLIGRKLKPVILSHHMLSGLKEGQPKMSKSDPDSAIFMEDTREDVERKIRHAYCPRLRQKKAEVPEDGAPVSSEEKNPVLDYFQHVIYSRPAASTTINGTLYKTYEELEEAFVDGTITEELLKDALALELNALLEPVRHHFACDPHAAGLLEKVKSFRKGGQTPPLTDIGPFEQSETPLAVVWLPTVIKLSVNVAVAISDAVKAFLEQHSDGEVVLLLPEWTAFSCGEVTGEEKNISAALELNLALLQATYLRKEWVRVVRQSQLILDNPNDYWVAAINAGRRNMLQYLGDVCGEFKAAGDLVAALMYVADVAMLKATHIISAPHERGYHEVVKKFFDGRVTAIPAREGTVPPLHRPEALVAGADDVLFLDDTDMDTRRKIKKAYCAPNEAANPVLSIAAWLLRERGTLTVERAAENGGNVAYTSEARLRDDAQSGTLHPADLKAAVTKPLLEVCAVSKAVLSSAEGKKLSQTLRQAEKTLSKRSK
# [8] = target: T4, Tyrosyl-tRNA synthetase, putative (Trypanosoma cruzi (strain CL Brener)); assay: Trypanosoma cruzi tyrosyl tRNA synthetase (TcYRS) SOP; format: functional; details: 30 µM
# [9] = target: Chromo domain-containing protein 1 (Saccharomyces cerevisiae (strain ATCC 204508 / S288c) (Baker's yeast)) (UniProt P32657); assay: ScCHD-1 Enzyme Inhibition Assay; format: functional; details: 30 µM; also: in the data most compounds retested in dose-response had high values
# Sequence of Chromo domain-containing protein 1 (Saccharomyces cerevisiae (strain ATCC 204508 / S288c) (Baker's yeast)) (P32657 whole entry, the tested form may be a part): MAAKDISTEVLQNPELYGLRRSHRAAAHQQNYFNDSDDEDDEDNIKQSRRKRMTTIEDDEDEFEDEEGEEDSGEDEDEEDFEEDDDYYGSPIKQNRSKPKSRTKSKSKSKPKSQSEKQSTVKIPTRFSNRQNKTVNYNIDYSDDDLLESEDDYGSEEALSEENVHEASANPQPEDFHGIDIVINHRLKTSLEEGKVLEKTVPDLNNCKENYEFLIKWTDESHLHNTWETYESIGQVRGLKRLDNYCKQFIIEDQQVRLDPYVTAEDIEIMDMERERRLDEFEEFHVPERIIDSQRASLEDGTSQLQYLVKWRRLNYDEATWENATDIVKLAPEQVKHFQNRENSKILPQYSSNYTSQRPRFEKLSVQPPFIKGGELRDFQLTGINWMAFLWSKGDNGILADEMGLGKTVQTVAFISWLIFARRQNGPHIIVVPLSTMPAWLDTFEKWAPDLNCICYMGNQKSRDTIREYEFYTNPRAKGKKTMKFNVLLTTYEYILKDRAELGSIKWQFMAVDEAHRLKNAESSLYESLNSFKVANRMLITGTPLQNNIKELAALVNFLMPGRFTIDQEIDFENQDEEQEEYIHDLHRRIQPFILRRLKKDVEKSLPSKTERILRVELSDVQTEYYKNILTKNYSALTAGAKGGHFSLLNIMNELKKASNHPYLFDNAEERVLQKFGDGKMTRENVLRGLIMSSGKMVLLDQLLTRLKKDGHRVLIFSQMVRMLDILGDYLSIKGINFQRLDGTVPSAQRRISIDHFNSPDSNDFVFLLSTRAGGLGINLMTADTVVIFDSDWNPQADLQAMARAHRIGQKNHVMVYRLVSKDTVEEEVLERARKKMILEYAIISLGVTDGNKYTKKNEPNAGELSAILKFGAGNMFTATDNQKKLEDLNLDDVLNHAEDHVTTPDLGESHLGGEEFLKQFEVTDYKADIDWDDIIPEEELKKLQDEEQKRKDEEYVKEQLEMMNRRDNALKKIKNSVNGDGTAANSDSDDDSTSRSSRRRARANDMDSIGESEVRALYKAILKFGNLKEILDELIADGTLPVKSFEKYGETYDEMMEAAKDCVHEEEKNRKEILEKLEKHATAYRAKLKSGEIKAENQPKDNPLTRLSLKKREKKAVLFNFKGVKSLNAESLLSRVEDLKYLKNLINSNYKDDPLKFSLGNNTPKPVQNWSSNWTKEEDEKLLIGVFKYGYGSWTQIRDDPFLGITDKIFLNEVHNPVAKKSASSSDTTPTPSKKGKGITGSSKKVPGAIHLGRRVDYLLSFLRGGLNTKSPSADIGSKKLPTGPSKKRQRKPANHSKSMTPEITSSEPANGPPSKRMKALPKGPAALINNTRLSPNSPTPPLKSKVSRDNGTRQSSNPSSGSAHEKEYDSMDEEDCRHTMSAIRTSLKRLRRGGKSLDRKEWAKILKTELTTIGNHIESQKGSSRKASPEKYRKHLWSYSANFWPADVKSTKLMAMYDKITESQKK
# Sequence of Protein translocase subunit SecA (Escherichia coli (strain K12)) (P10408 whole entry): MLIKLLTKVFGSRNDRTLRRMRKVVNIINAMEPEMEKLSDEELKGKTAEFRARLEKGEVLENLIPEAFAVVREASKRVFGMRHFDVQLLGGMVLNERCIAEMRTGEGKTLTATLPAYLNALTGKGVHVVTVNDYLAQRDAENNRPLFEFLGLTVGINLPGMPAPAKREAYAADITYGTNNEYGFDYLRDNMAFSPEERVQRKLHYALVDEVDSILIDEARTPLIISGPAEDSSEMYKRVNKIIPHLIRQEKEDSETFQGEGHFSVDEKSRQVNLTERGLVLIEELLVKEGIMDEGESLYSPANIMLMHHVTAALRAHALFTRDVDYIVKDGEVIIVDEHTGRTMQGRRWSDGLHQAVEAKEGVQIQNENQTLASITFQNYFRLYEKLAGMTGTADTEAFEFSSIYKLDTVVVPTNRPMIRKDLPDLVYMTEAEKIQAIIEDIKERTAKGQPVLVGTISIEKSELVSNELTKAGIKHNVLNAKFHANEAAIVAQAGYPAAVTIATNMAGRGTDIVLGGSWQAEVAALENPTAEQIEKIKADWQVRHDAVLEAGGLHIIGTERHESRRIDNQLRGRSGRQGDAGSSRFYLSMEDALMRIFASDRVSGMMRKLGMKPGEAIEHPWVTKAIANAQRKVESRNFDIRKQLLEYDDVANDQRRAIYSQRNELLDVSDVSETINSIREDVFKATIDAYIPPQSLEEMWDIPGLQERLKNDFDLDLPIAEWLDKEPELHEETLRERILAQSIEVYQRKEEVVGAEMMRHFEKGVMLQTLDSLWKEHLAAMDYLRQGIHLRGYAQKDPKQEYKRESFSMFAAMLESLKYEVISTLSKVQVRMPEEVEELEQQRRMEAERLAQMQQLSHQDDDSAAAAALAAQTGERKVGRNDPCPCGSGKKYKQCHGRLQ
SMILES,Percent Effect [1] [%],Percent Effect [2] [%],Percent Effect [3] [%],Percent Effect [4] [%],Percent Effect (Trypanosoma cruzi) [%],Percent Effect [5] [%],Percent Effect [6] [%],Percent Effect (Homo sapiens) [%],Percent Effect [7] [%],Percent Effect [8] [%],Percent Effect [9] [%]
Cc1cnc(CN(Cc2ccccc2)CC(O)c2cccs2)cn1 (stereo unspecified),0.271,5.41,-2.24,20.3,6.35,41.9,0.772,5.39,-3.23,6.17,-11.6
Cc1ccc(CC(=O)N2CC[C@@H]3CN(CCN(C)C)CCO[C@@H]3C2)cc1,-0.0347,8.11,9.51,-10.3,-7.33,2.87,19.7,4.98,4.32,5.13,-4.03
COc1ccc(C(=O)NS(=O)(=O)c2cncc(Br)c2)cc1OC,-6.13,-5.41,-4.05,9.13,-2.51,0,2.07,24.4,2.65,0,-1.34
CCOCCn1c(=O)[nH]c2cc(C(=O)N(C)Cc3nc(C)cs3)ccc21,-0.0499,8.11,-5.57,8.59,-2.9,0.476,21,1.41,5.82,17.1,-3.61
O=C(Cc1ccccc1F)N1CCN(C(=O)c2ccoc2)CC1,-1.97,7.89,7.43,-1.79,-2.04,-23.7,22.5,-4.65,9.57,18.2,-2.49
CC(C)N(C)C(=O)C1=NOC2(CCN(C(=O)c3ccc(Cl)cc3)C2)C1 (stereo unspecified),-0.137,5.48,1.89,5.19,-7.54,-1.6,17.6,27.1,8.33,8.64,-3.93
O=C(NCC1CC1)[C@H]1C[C@@H]2CCN(Cc3nccs3)C[C@@H]2O1,-2.59,8.11,5.76,-2.2,4.4,-2.23,20.7,17.8,8.65,15.4,2.01
Cc1noc(CN2CCN(CC(C)O)CC2)n1 (stereo unspecified),-0.907,8.11,-4.38,4.09,0.195,1.25,9.21,-0.0675,6.93,8.54,-4.47
COc1ncccc1C(=O)N1CCCC(c2cc(C)[nH]n2)C1 (stereo unspecified),-4.92,0,-0.772,-1.9,-0.66,-0.802,1.8,10.4,1.48,-6.17,1.58
Cn1nc(COc2cccnc2)c2c1CCN(c1cnccn1)C2,-4.47,13.5,-0.741,2.04,0.293,14.3,26.2,4.97,5.41,12.8,-3.43
COc1c(C2CCCN2Cc2cc(C)no2)c(C)nn1C (stereo unspecified),-1.92,8.11,-4.61,-2.24,-5.11,3.88,11.3,15.9,4.95,11,-0.457

# From ChEMBL document CHEMBL3988442, “University of Dundee, Small-Polar-MMV Screening Library” (2021)
